Laboratory results from PubChem BioAssay (NCATS).
“And” between values parts separate entries of the source, which are not always exact repeats. Equal values may be shown once. Records with an inconclusive call do not appear. A number with no mark means an inactive call. The source made the active and inactive calls. Calls follow the shape of the dose curve; as a rule, active = well fitted activation curve with a large enough effect; inconclusive = small, poorly fitted or top-dose-only effect; inactive = no such curve, though single readings can be large or run the other way. Square brackets hold non-standard residues; d marks the D form. Peptide text beside a SMILES is read from it.

target: Cellular tumor antigen p53 (Homo sapiens) (UniProt P04637); experiment: Primary qHTS for small molecule compounds that upregulate eGFP-tagged delta133p53alpha (in N-terminal) cells. (AID 2060322); details: NCI-H358 eGFP-delta133p53alpha fluorescence, 24 h; activation: active compounds read high; also: nearly all actives have a fitted effect of over 75% in size;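 as to activation: cells pre-induced with doxycycline then dosed without doxycycline; series mostly up to about 56 µM; 0% = DMSO vehicle and 100% = reference activator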
Sequence (P04637 whole entry, looked up): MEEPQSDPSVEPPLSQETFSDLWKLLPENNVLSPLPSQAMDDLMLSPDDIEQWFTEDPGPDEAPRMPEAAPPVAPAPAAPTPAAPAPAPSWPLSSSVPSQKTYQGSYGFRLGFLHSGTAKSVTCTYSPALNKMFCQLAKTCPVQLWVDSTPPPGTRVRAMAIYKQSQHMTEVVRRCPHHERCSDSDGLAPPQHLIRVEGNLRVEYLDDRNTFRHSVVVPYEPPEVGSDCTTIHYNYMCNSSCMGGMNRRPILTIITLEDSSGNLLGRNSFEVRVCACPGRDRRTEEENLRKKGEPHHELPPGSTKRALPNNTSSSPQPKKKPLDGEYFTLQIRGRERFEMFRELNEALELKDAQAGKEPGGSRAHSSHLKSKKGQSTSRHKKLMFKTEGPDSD
Method in brief: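 NCI-H358 cells pre-induced 24 h with 10 ng/ml doxycycline for eGFP-delta133p53alpha, plated dox-free and exposed 24 h at 37C to titrated compounds. Fixed, Hoechst-stained; gated GFP peak intensity by laser scanning cytometry, normalized to DMSO (0%) and 57.5 uM 5-azacytidine (100%).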
Potency is read from the fitted curve at half-maximal effect.

SMILES | activation | Potency
CC1=C(C)C(=O)OC(C(C)C2C(O)CC3C4C5OC5C5(O)CC(OC6OC(CO)C(OC7OC(C)C(O)C(O)C7O)C(O)C6O)CC(O)C5(C)C4CCC32C)C1 (centres undefined) | -6.87% | –
CC1C(=O)CC2C3C(O)CC(C(=O)O)C12CC3(C)C (centres undefined) | 1.53% | –
C=C1C(OC2OCC(O)C(O)C2O)CC2C(C)(C)C(O)CCC2(C)C1CC/C(C)=C\CO (centres undefined) | 7.63% | –
O=C(OCC12OC1C=CC(OC(=O)c1ccccc1)C2O)c1ccccc1 (centres undefined) | 10.7% | –
C[C@@H]1CCC/C=C/[C@H]2CC(=O)C[C@@H]2[C@@H](O)/C=C/C(=O)O1 | 9.82% | –
CC(=O)N[C@H](Cc1ccc(O)cc1)C(=O)N[C@H](CCCN=C(N)N)C(=O)N[C@H](Cc1ccccc1)C(N)=O (Ac-[dY]-[dR]-[dF]-NH2) | -15.7% | –
O=C1OCC(c2ccccc2)=C1Cc1ccccc1 | -8.4% | –
C=C1C(=O)O[C@H]2[C@H]1[C@@H](OC(=O)/C(C)=C\C)C[C@]1(C)O[C@@H]1[C@H]1O[C@H]1C(=C)[C@H]2O | -10.7% | –
COc1cn(-c2ccc(-n3cccn3)cc2F)nc(-c2ccnn2-c2ccccc2)c1=O | 0% | –
COC(=O)C1=COC(O[C@@H]2O[C@H](CO)[C@@H](O)[C@H](O)[C@H]2O)[C@H]2[C@@H]1[C@H](OC(=O)CCc1ccc(O)cc1)C[C@]2(C)O (some centres undefined) | 21.4% | –
CC1CCC2(NC1)OC1CC3C4CC=C5CC(O[C@@H]6O[C@H](CO)[C@@H](O[C@@H]7O[C@@H](C)[C@H](O)[C@@H](O)[C@H]7O)[C@H](O)[C@H]6O[C@@H]6O[C@@H](C)[C@H](O)[C@@H](O)[C@H]6O)CCC5(C)C4CCC3(C)C1C2C (some centres undefined) | 16.8% | –
CC1(C)CCCC2(C)C3=C(C(=O)OC3O)C(O)CC12 (centres undefined) | 9.92% | –
c1ccc(-c2cnn3cc(-c4ccc(OCCN5CCOCC5)cc4)cnc23)cc1 | -17% | –
CC(=O)O[C@@]1(C)C[C@@H](O)[C@]2(O)C=CO[C@@H](O[C@@H]3O[C@H](CO)[C@@H](O)[C@H](O)[C@H]3O)[C@@H]21 | -14.5% | –
CC(=O)N[C@H]1[C@H](O[C@H]2CC[C@@]3(C)C(CC[C@]4(C)C3CC=C3C5CC(C)(C)CC[C@]5(C(=O)O)[C@H](O)C[C@]34C)C2(C)C)O[C@H](CO[C@@H]2OC[C@H](O)[C@H](O)[C@H]2O[C@@H]2OC[C@@H](O)[C@H](O)[C@H]2O)[C@@H](O)[C@@H]1O (some centres undefined) | -19.1% | –
COc1cccc(Cn2ncc3c4sc(S(C)=O)cc4n(C)c3c2=O)c1 (centres undefined) | 7.67% | –
C=C1CCC2C(C)(C(=O)O)CCCC2(C)C1CCC(C)CC(=O)O (centres undefined) | -3.57% | –
C=C(CCO)C(=O)OCC1OCC(OC(=O)C(=C)CCO[C@@H]2O[C@H](CO)[C@@H](O)[C@H](O)[C@H]2O)C(O)C1O (some centres undefined) | -8.4% | –
CC1C=CC2CCCCC2C1CCC1CC(O)CC(=O)O1 (centres undefined) | -0.893% | –
C=CC/C=C\C/C=C\CCCCCCCc1cccc(O)c1C(=O)O | 8.04% | –

SMILES | activation | Potency
C/C=C(\C)C(=O)O[C@H]1C=CC(=O)O[C@H]1/C=C/[C@@H](O)[C@H](C)O | – | 26.9 µM (active)
C/C(=C\C(=O)C[C@@]12C(=O)O[C@]3(C)CC[C@H]1C[C@H]23)C(N)=O | 9.92% | –
C[C@H]1[C@H](C)CC[C@]2(C(=O)O)CC[C@]3(C(=O)O)C(=CCC4[C@@]5(C)CC[C@H](O[C@@H]6O[C@H](C)[C@@H](O)[C@H](O)[C@H]6O)C(C)(C)C5CC[C@]43C)[C@H]12 (some centres undefined) | -5.36% | –
CC1(CO)CC(O)C2(C)CCC3(C)C(=CCC4C5(C=O)CCC(OC6OC(C(=O)O)C(O)C(O)C6OC6OC(C(=O)O)C(O)C(O)C6O)C(C)(C)C5CCC43C)C2C1 (centres undefined) | -10.7% | –
CCCCS(=O)(=O)N[C@@H](Cc1ccc(OCCCCC2CCNCC2)cc1)C(=O)O | -22% and 10.3% | –
CC(=O)NC[C@H]1CN(c2ccc(N3CCN(C(=O)CO)CC3)c(F)c2)C(=O)O1 | 11.6% | –
C[C@@H](Cc1cc2c(c(C(N)=O)c1)N(CCCO)CC2)NCCOc1ccccc1OCC(F)(F)F | 13.7% | –
O=c1cc(N2CCN(c3cccc(C(F)(F)F)c3)CC2)[nH]c(=O)n1C1CCCCC1 | 25% | –
N[C@H]1C[C@H]1c1ccc(-c2cccc(O)c2)cc1 | 1.67% | –
COC(=O)[C@H](O)[C@H]1C(C)(C)[C@H](OC(=O)C(C)C)[C@@]2(O)C(=O)[C@]1(C)C1CC[C@]3(C)C(CC(=O)O[C@H]3c3ccoc3)[C@]13O[C@@H]32 (some centres undefined) | 6.11% | –
C[C@@H]1O[C@@H](O[C@H]2[C@H](O)[C@@H](O)[C@H](O[C@H]3[C@H](O[C@H]4CC[C@@]5(C)C(=CC[C@@H]6C5CC[C@]5(C)[C@@H]7[C@H](C[C@@H]65)O[C@]5(CC[C@@](C)(CO[C@@H]6O[C@H](CO)[C@@H](O)[C@H](O)[C@H]6O)O5)[C@H]7C)C4)O[C@H](CO)[C@@H](O)[C@@H]3O)O[C@@H]2CO)[C@H](O)[C@H](O)[C@H]1O (some centres undefined) | – | 3.6 µM (active)
COc1cc(C)c(C(=O)NC2C(C)OC(OC3CCC(C)C4C3C=C(C)C3/C(C)=C\CC/C(C)=C/C5(C)C=C(C(=O)O)C(C)CC56OC(=O)/C(=C(\O)C34C)C6=O)C(O)C2(C)O)c(O)c1 (centres undefined) | 3.82% | –
O=C(Nc1cccc([N+](=O)[O-])c1)c1cccc(S(=O)(=O)N2CCCCCC2)c1 | 1.67% | –
CCC(C)/C=C(C)/C=C/C1=CC2=C(Cl)C(=O)C(C)(OC(C)=O)C(=O)C2=CN1CCCC(=O)O (centres undefined) | 0.763% | –
C=C1CCC2[C@](C)(CCC[C@@]2(C)C=O)[C@H]1CC/C(C)=C/CO (some centres undefined) | 11.5% | –
C[C@]1(CO)CCC[C@]2(C)C3=C(CCC12)COC3 (some centres undefined) | -8.04% | –
COc1cc(C2c3cc(O)c(OC)cc3CC(CO)C2CO)ccc1O (centres undefined) | 8.93% | –
CC1(C)C(=O)N2c3ccccc3C(O)(CC(C(=O)O)n3cnc4ccccc4c3=O)C2N1O (centres undefined) | 16% | –
O=C1COC2(CCN(S(=O)(=O)c3ccc(-c4ccc5cccnc5c4)cc3)CC2)CN1C1CC1 | -15.7% | –
